# Test results from PubChem BioAssay AID1851 (National Center for Advancing Translational Sciences (NCATS), 2009).
# Out of some 16,000 compounds screened, about 5,800 (36%) were called active. About 23% were inconclusive and are not listed. Calls come from the whole dose curve; as a rule, active = well fitted curve in the direction sought with a large enough effect; inconclusive = small, poorly fitted or top-dose-only effect, or effect the other way; inactive = no such curve, though single readings can be large or run the other way. The list shows a part of the results.
# Target: Cytochrome P450 2C19 (Homo sapiens) (UniProt P33261)
# Sequence (P33261 whole entry, looked up): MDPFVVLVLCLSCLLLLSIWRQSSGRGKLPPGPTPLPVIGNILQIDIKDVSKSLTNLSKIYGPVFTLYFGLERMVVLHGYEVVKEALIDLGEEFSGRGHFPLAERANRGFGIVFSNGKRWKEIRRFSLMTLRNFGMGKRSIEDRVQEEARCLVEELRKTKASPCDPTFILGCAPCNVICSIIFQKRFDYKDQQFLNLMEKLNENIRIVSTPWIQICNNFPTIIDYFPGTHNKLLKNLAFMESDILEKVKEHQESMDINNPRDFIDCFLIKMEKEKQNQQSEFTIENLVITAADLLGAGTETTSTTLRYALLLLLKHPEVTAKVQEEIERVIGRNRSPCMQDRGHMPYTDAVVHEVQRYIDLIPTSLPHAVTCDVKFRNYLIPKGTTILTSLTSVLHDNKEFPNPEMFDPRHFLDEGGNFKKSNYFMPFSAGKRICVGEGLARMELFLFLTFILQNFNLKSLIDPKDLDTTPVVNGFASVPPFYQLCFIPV
# Test: Cytochrome panel assay with activity outcomes
# Conditions: recombinant CYP, pro-luciferin dealkylation, luminescence, p450-cyp2c19; series mostly up to 57.1 µM; activity, negative = inhibition: at the top concentration
# % is set by controls: 0 for no effect and ±100 for the full control effect.
SMILES,AC50,"activity, negative = inhibition"
CCS(=O)(=O)N1CCC(C(=O)NCCN2CCN(Cc3ccccc3)CC2)CC1,–,-5.92% (inactive)
CCOC(=O)C(=Cc1ccc(-c2ccsc2C(=O)OC)o1)C(=O)OCC,2.82 µM (active),–
Cc1nc2cnc(Oc3ccccc3)nc2n(C)c1=O,–,-44.4% (inactive)
Clc1ccccc1-c1ccc2ncnc(NCc3cccnc3)c2c1,0.01 µM (active),–
Cc1cccc2c1OCC/C2=N\NC(=O)COc1ccccc1,3.16 µM (active),–
NCCCCCCCCCCNS(=O)(=O)c1cccc2c(Cl)cccc12,0.0794 µM (active),–
CCCCOC(=O)C1=C(C)Nc2ncnn2C1c1cc(OC)ccc1OC (configuration not stated),20 µM (active),–
O=C(CN1CCN(S(=O)(=O)c2ccc(F)cc2)CC1)Nc1ccc(Cl)c(C(F)(F)F)c1,7.94 µM (active),–
COc1ccc(S(=O)(=O)Nc2ccc(S(=O)(=O)N3CCCCC3)cc2)cc1C,2.82 µM (active),–
CCNc1ncc2nc(-c3ccc(F)cc3)c(=O)n(CCC#N)c2n1,–,-4.86% (inactive)
CS(=O)(=O)N1CCC2(CC1)CN(C(=O)Nc1ccccc1)C2,–,-10.9% (inactive)
C=CCc1cccc(C2Nc3ccccc3C(=O)N2O)c1O (configuration not stated),1.58 µM (active),–
Cc1ccc(S(=O)(=O)NCc2ccccc2)cc1,–,-39.9% (inactive)
CCCSc1nc(NCc2ccco2)c2c3c(sc2n1)COC(C)(C)C3,7.08 µM (active),–
CCOC(=O)NC(NC(=O)OCC)C(=O)c1ccc(F)cc1,–,-29.8% (inactive)
O=C(Cc1ccccc1)N/N=C/c1cc(Br)c(Br)o1,8.91 µM (active),–
CC(C)C(=O)NCCn1ccc2ccccc21,6.31 µM (active),–
Cc1noc(C)c1-c1cc(N2CCN(C)CC2)ncn1,inactive,–
CC(C)C(=O)NC(=S)Nc1ccccc1C(=O)Nc1ccccc1,15.8 µM (active),–
Cc1cccc(CSCCNC(=O)c2ccc(N(C)S(=O)(=O)c3ccccc3)cc2)c1,1.12 µM (active),–
N#Cc1nc(-c2ccc(OCc3ccccc3)cc2)oc1NCCN1CCOCC1,5.62 µM (active),–
O=C(c1ccccc1Nc1ccc(SC(F)F)cc1)N1CCCCC1,0.891 µM (active),–
c1ccc(-c2noc(CSc3nnnn3C3CCCCC3)n2)cc1,1.26 µM (active),–
Cc1ccc(Sc2c([N+](=O)[O-])ncn2C)cc1,25.1 µM (active),–
C/C(=N\N1CCN(C2c3ccccc3-c3ccccc32)CC1)c1ccncc1,3.16 µM (active),–
C=CCn1c(SCc2ccc3c(c2)OCO3)nc2scc(-c3ccco3)c2c1=O,1.41 µM (active),–

SMILES,AC50,"activity, negative = inhibition"
C=CCNCCOCCOc1ccc(C)cc1[N+](=O)[O-],–,-79.6% (inactive)
N#C/C(=C\c1ccc(O)c(O)c1)C(=O)NCCCc1ccccc1,10 µM (active),–
Cc1ccccc1-c1cncnc1NCc1cccs1,0.794 µM (active),–
COc1cccc(-c2cncnc2NCCN2CCOCC2)c1,inactive,–
CN(C)S(=O)(=O)c1ccc(Nc2ccc(O)c3c2C(=O)c2c([N+](=O)[O-])ccc(O)c2C3=O)cc1,–,-34.2% [at 11.4 µM] (inactive)
O=C(O)c1cc(=O)[nH]c(SCc2ccccc2)n1,–,-23.4% [at 11.4 µM] (inactive)
COc1ccccc1OC[C@H](O)COC(N)=O,–,-7.57% [at 25.6 µM] (inactive)
CC[C@H](C)[C@@H]1O[C@]2(CC[C@@H]1C)C[C@H]1C[C@H](CC=C(C)[C@@H](O[C@@H]3C[C@H](OC)[C@H](O[C@@H]4C[C@H](OC)[C@H](O)[C@H](C)O4)[C@H](C)O3)[C@@H](C)C=CC=C3CO[C@@H]4[C@@H](O)C(C)=C[C@@H](C(=O)O1)[C@]34O)O2,–,33.6% [at 25.6 µM] (inactive)
O=C(O)c1nn(-c2ccccc2)ccc1=O,–,-12% (inactive)
COC(=O)c1[nH]c2cc(OC)ccc2c1NC(=O)CCN1CCSCC1,–,-20.9% (inactive)
CCNc1ncc2nc(-c3cn(C)c4ccccc34)c(=O)n(C)c2n1,–,-18.4% (inactive)
Cc1noc(C)c1-c1nccc(NCCN2CCOCC2)n1,–,-26.3% (inactive)
C/C(=N\N=C1\NC(=O)CC(C(=O)O)S1)c1cccs1 (configuration not stated),–,22.1% (inactive)
CCOC(=O)c1cnc(-c2ccccc2)nc1Oc1ccc(Cl)cc1,–,3.77% (inactive)
O=C1CCc2cc(OCCCCc3nnnn3C3CCCCC3)ccc2N1,–,28.7% (inactive)
CCCCOc1cc(C[C@@H]2CNC(=O)N2)ccc1OC,–,6.71% (inactive)
CC(C)(C)C(=O)NNC(=O)CCCOc1ccc(Cl)cc1Cl,11.2 µM (active),–
CC(C)(Oc1ccc(Cl)cc1)C(=O)Nc1cccnc1,2.51 µM (active),–
CSc1nc(-c2ccc(C)cc2)[nH]c1S(=O)(=O)c1ccccc1,8.91 µM (active),–
CCC(Sc1ncccc1C(=O)O)C(=O)N1CCOCC1 (configuration not stated),–,-22.1% (inactive)
CCNc1ncc2nc(-c3cc(F)cc(F)c3)c(=O)n(CCC#N)c2n1,–,14.4% (inactive)
Cc1ccccc1Cn1nc(C)c(NC(=O)c2sc3ccccc3c2Cl)c1C,14.1 µM (active),–
NC(=O)c1nn(-c2ccccc2)c(=O)cc1O,–,-3.79% (inactive)
O=C(NCc1ccccc1)c1cccc(COc2cccc(Cl)c2)c1,7.08 µM (active),–
Cc1cc(O)c(C(C)C)cc1NC(=O)Nc1cccc2ccccc12,0.0501 µM (active),–
Cc1cccc2c(SCC(=O)NCC3CCCO3)nc(-c3ccc(F)cc3)nc12 (configuration not stated),1.26 µM (active),–
